HCV inh: HCV inhibition; 340,000 tested, 3.4% active; Potency, µM (series often up to 41.8 µM), for the others: top-dose activity change, negative = inhibition, actives largely listed as inhibitors; Huh7.5.1 HCVcc-Cre infection, luciferase reporter, 44 h; active = well fitted inhibition curve with a large enough effect; inconclusive = small, poorly fitted or top-dose-only effect, or another doubt; inactive = no such curve, though single readings can be large or run the other way; note: potency is the fitted concentration of half-maximal effect
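1,000 cells/well; 4 h culture; + compound; + HCVcc-Cre (~0.5 moi); 44 h; luciferase substrate, RT 15 min; read 15 sec.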
FMDV inh: blocks foot and mouth disease virus; 410,000 tested, 1.2% active; Potency, µM (top dose mostly 57.9 µM), inactives show at the highest dose activity change, negative = inhibition, most hits filed as inhibitors; AID 1159524; FMDV antiviral cell-based qHTS; calls by dose curve; tested in HEK293T cells; note: read-out not given here; potency is the fitted concentration of half-maximal effect; nearly all actives have a fitted effect of over 45% in size
HCMV inh: blocks human cytomegalovirus replication; HFF cells, HCMV-luciferase reporter, 72 h; hits give low values; activity change, negative = inhibition, % at 57.5 µM; 410,000 tested, 4.5% active; in the data active = activity change below about -60%; inconclusive = no clear call, values can overlap the other calls; inactive = above about -39%
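HFF cells seeded 16 h at 37C, treated with compounds, infected with luciferase-reporter HCMV at MOI 1 PFU/cell; luciferase read at 72 h post infection, normalized to buffer-only and Salinomycin controls.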
Vaccinia mCherry: inhibitors of vaccinia virus infection (mCherry reporter signal); Potency, µM (top dose mostly 36.5 µM), for inactives: top-dose activity change, negative = inhibition, actives largely listed as inhibitors; Vaccinia virus mCherry reporter infection, fluorescence; AID 720579; 310,000 tested, 0.63% active; calls by dose curve; tested in A549 cells; note: potency is the fitted concentration of half-maximal effect; nearly all actives have a fitted effect of over 35% in size
Vaccinia Venus: vaccinia inhibition (Venus reporter); Vaccinia virus Venus reporter expression, fluorescence; Potency, µM (series often up to 36.5 µM), for inactives: top-dose activity change, negative = inhibition, hits mostly inhibitors; 330,000 tested, 0.46% active; calls by dose curve; tested in A549 cells; note: potency is the fitted concentration of half-maximal effect; nearly all actives have a fitted effect of over 30% in size
The depositor's hits bear a star; i = inactive; ? = inconclusive; nt = no result shown; + = active, no number; [ ] = remark or other dose. In the library only some 7.3% were active in any assay of this set; here they are far more common. % is set by controls: 0 for no effect and ±100 for the full control effect.

SMILES | HCV inh | FMDV inh | HCMV inh | Vaccinia mCherry | Vaccinia Venus
CCS(=O)(=O)N1CCN(C(=O)c2cccc3ccccc23)CC1 | 16.8% | -10.4% | 51.9 | i | -13.6%
CCc1ccccc1N1C(=O)NC(=O)/C(=C\c2cc(C)n(C)c2C)C1=O | 3.7% | -19.8% | -34.1 | 10µM* | -25.7%
COc1ccc(C)cc1Nc1n[n+](-c2ccccc2)c(-c2cc(OC)c(OC)cc2Br)s1 | -27.9% | -2.9% | 6.9 | -21.5% | ?
O=C(Nc1ccc(F)cc1)C(CCc1ccccc1)N1CCN(c2cccc(C(F)(F)F)n2)CC1 (centres undefined) | nt | 0.0% | -17.0 | -22.0% | -29.4%
CCn1c(O)c(N=NC(=O)CNC(=O)c2ccco2)c2ccccc21 | -5.8% | -17.6% | -61.8* | -23.2% | ?
CCOc1ccc(N(C)S(=O)(=O)c2cc(-c3cc(C)no3)ccc2CC)cc1 | ? | 17.8µM* | -90.0* | -15.9% | -13.4%
COc1ccccc1Cn1c(C)nc2ccccc21 | 8.4% | ? | -4.2 | i | -6.9%
Cc1ccc(NC(=O)Cc2ccc(-n3c(C)nc4cccnc43)cc2)cc1C | nt | ? | + | -22.3% | -18.9%
CCOC(=O)c1c(C)n(C)c2cc(CN(C)C)c(O)c(S(=O)(=O)c3ccccc3)c12 | 2.9% | 7.6% | -69.2* | -2.9% | -5.2%
COC(=O)C1CCN(C(=O)c2cc(-c3ccc(Cl)s3)nc3ccccc23)CC1 | ? | 35.5µM* | -32.7 | nt | nt
C=CCC[C@@H](Cc1ccc(F)cc1)C(=O)OC[C@@H](Cc1c[nH]c2ccccc12)NC(=O)[C@H](CC=C)CC(=O)N[C@H](CO)Cc1ccccc1 | ? | -24.0% | ? | -32.0% | 11.2µM*
Cc1ccc(C)c(Cn2c3ccccc3c3cnn(CC(=O)NC4CCCCCC4)c(=O)c32)c1 | nt | -9.9% | 7.4 | -1.0% | -9.0%
CC(=O)Nc1ccc(NC(=O)CN(c2ccc(C34CC5CC(CC(C5)C3)C4)cc2)S(C)(=O)=O)cc1 | ? | nt | 12.6 | ? | ?
Cc1cc(C)cc(NC(=S)Nc2cccc3cnccc23)c1 | -29.6% | 6.8% | -24.1 | ? | -21.1%
COc1ccc(OC)c(NC(=O)c2cccc(N3C(=O)C4C5C=CC(C6CC56)C4C3=O)c2)c1 (centres undefined) | ? | 25.1µM* | ? | nt | nt
COCC(=O)Nc1nc(-c2ccc([N+](=O)[O-])cc2)cs1 | -3.9% | 11.2% | -88.5* | nt | nt
Cc1cc(=O)[nH]c(N=N/C(=N/Nc2ccc(O)cc2)c2ccccc2)n1 | 6.3% | -22.7% | 68.3 | -18.6%[1.46 µM] | -12.3%
Cc1cc(C(F)(F)F)nc(SCC(=O)NC2CC3CCC2C3)n1 (centres undefined) | -0.4% | -18.2% | -68.4* | i | -16.9%
Cc1nn(Cc2ccc(Cl)cc2)c(C)c1NC(=O)c1cc(-c2ccc3c(c2)OCO3)on1 | 31.6µM* | ? | -93.7* | nt | nt
Cc1cccc(OCCn2nnc3sc4c(c3c2=O)CCCC4)c1 | nt | 45.0% | 19.3 | -4.0% | 1.8%
O=C(Oc1ccccc1)N1CCC2(CCCN(c3ncccn3)C2)CC1 | nt | -25.9% | nt | nt | nt
CCN(CC)S(=O)(=O)c1cccc(C(=O)Nc2ccc(Cl)cn2)c1 | 3.55µM* | ? | -11.0 | nt | nt
Cc1cccc(N(Cc2cc(=O)[nH]c3ccccc23)C(=O)CCl)c1 | ? | 20µM* | -95.9* | ? | 12.6µM*
COc1ccc(Cl)cc1N(C)c1nc(N2CCN(S(=O)(=O)c3ccc(C)cc3)CC2)c2ccccc2n1 | nt | nt | nt | i | -6.7%
NS(=O)(=O)c1ccc(Sc2nc3ccccc3s2)c([N+](=O)[O-])c1 | 22.4µM* | ? | -39.9 | ? | ?
SMILES | HCV inh | FMDV inh | HCMV inh | Vaccinia mCherry | Vaccinia Venus
COC(=O)c1ccc(NCc2c(O)ccc(O)c2Br)cc1Cl | 11.2µM* | ? | -28.0 | -17.6% | 3.3%
C=CCc1cccc(CNc2c(C)n(C)n(-c3ccccc3)c2=O)c1O | 31.6µM* | 18.4% | -8.1 | nt | nt
Cc1ccc(C(=O)CSc2nnnn2C(C)C)c(C)c1 | 6.3% | 14.1µM* | ? | ? | -19.2%
COc1ccc(C(=O)NCC(c2ccccc2)N2CCCC2)cc1S(=O)(=O)N1CCOCC1 (centres undefined) | -1.9% | 8.3% | 9.6 | nt | nt
Cc1nc(C)n(CC(C)C(=O)N2CCN(S(=O)(=O)c3ccc(Cl)cc3)CC2)n1 (centres undefined) | -2.2% | -5.5% | -15.2 | i | -17.3%
Cc1cccc(CN2CCN(C3CN(Cc4cn(Cc5ccc(Cl)cc5)nn4)S(=O)(=O)C3)CC2)c1 (centres undefined) | nt | ? | -4.9 | -23.6% | -20.6%
CCOc1ccccc1NC(=O)c1sc2nc(-c3ccc(OC)cc3)ccc2c1N | nt | 39.7% | -94.9* | -21.6% | -12.2%
COc1ccc(/C=C2\C(=O)ON=C2c2ccccc2)cc1 | 8.7% | 35.5µM* | 0.3 | -9.7% | 1.5%
O=C(CNc1cccc(F)c1)Nc1cccc(S(=O)(=O)N2CCCCC2)c1 | ? | 17.2% | 3.6 | -0.3% | -7.3%
Cc1nc2c(C(=O)NCCCN(CC(C)C)CC(C)C)cnn2c(C)c1Cc1c(F)cccc1Cl | nt | -5.1% | ? | -20.1% | -8.3%
Cc1noc(C)c1CSCC(=O)N1CCN(c2ccc([N+](=O)[O-])cc2)CC1 | 11.2µM* | ? | ? | nt | ?
O=C(Nc1ccc2c(c1)CN(Cc1ccc(CO)o1)CC2)c1ccc(C(F)(F)F)cc1 | 11.2µM* | 0.0% | ? | ? | -17.8%
COc1ccc(C2CC(c3cccs3)=NN2C(=O)CSc2nc(=O)n3cc(C)ccc3n2)cc1 (centres undefined) | ? | -16.4% | -38.1 | -27.2% | -20.6%
N#CC(=C(O)COC(=O)CCC1CCCCC1)c1nc2ccccc2[nH]1 | 3.3% | -16.1% | -12.6 | -5.7% | -1.1%
COc1ccc(N2CCN(C(=O)Cc3coc4ccc(C)cc34)CC2)cc1 | nt | -18.6% | -114.2* | -22.1% | -20.6%
CCOc1ccc(CCNC(=O)CSc2nnnn2-c2ccccc2Cl)cc1OCC | nt | -25.0% | 5.1 | -13.2% | -11.6%
NC(=O)COC(=O)c1ccccc1OCC(=O)Nc1ccc(Br)cc1 | nt | nt | nt | -12.2% | -11.4%
COc1cc(CNCCSc2nnnn2C)cc(Br)c1OCc1ccc(F)cc1 | 10µM* | ? | -5.9 | nt | ?
Cc1ccc2c(CC(=O)N3CCN(S(=O)(=O)c4cccs4)CC3)coc2c1 | -2.3% | ? | 10.9 | nt | -14.7%
CCc1ccc(NC(=S)Nc2cccc3cnccc23)cc1 | 10µM* | -9.2% | -11.9 | -12.8% | -0.8%
CN(C)S(=O)(=O)NCC1CCCN(Cc2ccc(-c3ccccc3)cc2)C1 (centres undefined) | -13.1% | -19.8% | 21.2 | nt | nt
CN1CCN(c2nc3c(=O)[nH]c(N)nc3n2C2OC(CO)C(O)C2O)CC1 (centres undefined) | nt | nt | nt | 4.3% | -10.7%
COc1ccc(CCN(C)CCCOc2ccc(S(=O)(=O)c3[nH]c4ccccc4c3C(C)C)cc2)cc1OC | nt | -28.6% | nt | nt | nt
CC1(C)N=C(N)N=C(N)N1CCCCc1ccccc1 | ? | 0.0% | -98.4* | 0.708µM* | 1µM*

Bioassay records as filed in PubChem.
